# According to PubChem BioAssay AID2241 (Broad Institute, 2010):
# Among all 21,000 compounds or so, about 110 (0.52%) were called active. This excerpt belongs to a sample that is enriched for actives. Values without a mark were called inactive.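 Rule for the calls: active = most replicate scores above 10, or exactly half above 10 with mean activity above 10; inconclusive = mean activity below 10 while half the replicates exceed 10; inactive = most replicate scores below 10.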
# Experiment: inducers of caspase activity in MEF A1-2A-BIM cells, primary screen, A1 inhibitor project, cell-based, CaspaseGlo luminescence (AID 2241);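 note: effector caspase 3 and 7 activity cleaving a DEVD luciferin substrate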
# Details: caspase-Glo luminescence, 3 h, active compounds read high, percent of clofoctol signal, DMSO as zero, concentration not given here
row,SMILES,caspase activation
1,COc1ccc(NC(=O)N(C)C[C@H]2Oc3ccc(NS(=O)(=O)c4ccc(F)cc4)cc3C(=O)N([C@@H](C)CO)C[C@@H]2C)cc1,-0.29%
2,O=C(c1cccc(Cl)c1)N(Cc1ccccc1)Cc1ccccc1,-0.527%
3,COc1ccc(CCn2c(C)nc(=O)c(-c3ccccc3)c2C)cc1OC,0.553%
4,COc1ccc(NC(=O)N(C)C[C@H]2Oc3ccc(NS(=O)(=O)c4cccs4)cc3C(=O)N([C@@H](C)CO)C[C@H]2C)cc1,0.747%
5,CC1CCN(C(=O)Cn2cnc3c(cnn3-c3ccccc3)c2=O)CC1,-0.191%
6,C[C@H]1CN([C@@H](C)CO)C(=O)c2cc(NC(=O)C3CC3)ccc2O[C@@H]1CN(C)Cc1ccc(Oc2ccccc2)cc1,0.539%
7,O=C(COc1cccc(NC(=O)c2ccccc2)c1)NCCOc1ccccc1,-0.0599%
8,Clc1ccc(N2CCCCCCC2)nn1,0.981%
9,O=C(Nc1cccc(-c2nc3ccccc3o2)c1)c1ccc(Br)cc1,14.9% (active)
10,COc1ccc(S(=O)(=O)N(C)C[C@@H]2Oc3ccc(NC(=O)Nc4c(C)noc4C)cc3C(=O)N([C@H](C)CO)C[C@@H]2C)cc1,-0.0515%
11,CCOC(=O)c1c(C)n(O)c2ccc3nonc3c12,-0.716%
12,O=C(/C=C/c1ccccc1)NCCCCNCCCNC(=O)/C=C/c1ccccc1,-0.0105%
13,Cc1sc2nc3n(c(=O)c2c1C)N=C(c1ccc(F)cc1)CS3,-1.09%
14,COc1ccc(NC(=O)Nc2ccc3c(c2)C(=O)N([C@@H](C)CO)C[C@H](C)[C@@H](CN(C)C(=O)NC2CCCCC2)O3)cc1,-0.437%
15,NC(=S)c1nc(-c2ccccc2)oc1N,-1.84%
16,CCC(C)NC(=O)Nc1ccc(C)c(Cl)c1 (configuration not stated),-1.99%
17,O=C(NCc1ccc2c(c1)OCO2)c1sc(=S)n2c1[nH]c(=O)c1ccccc12,-0.669%
18,O=C(O)CCCC=C(c1ccccc1)c1ccccc1,-0.527%
19,O=C(Nc1nccs1)C1CCCN(C(=O)c2cnn(-c3ccccc3)c2-n2cccc2)C1 (configuration not stated),0.381%
20,COc1cc(SC)ccc1C(=O)N(C)c1ccccc1,-0.443%
21,O=C(CCn1c(=S)[nH]c2cc3c(cc2c1=O)OCO3)NC1CCCC1,-1.11%
22,CC(C)CC1NC(=O)N(c2ccccc2)C1=O (configuration not stated),0.301%
23,CC(=O)Oc1ccc2occ(C(=O)c3cc4ccccc4o3)c2c1,-5.48%
24,O=C1CCCCC1C(=O)c1ccccc1 (configuration not stated),-0.0515%

row,SMILES,caspase activation
1,Cc1cccc(NC(=O)c2ccc(C)c(S(=O)(=O)N3CCCC3)c2)c1,-5.91%
2,O=C(Nc1cccc(-c2nc3ccccc3o2)c1)c1cccc(OCc2ccccc2)c1,34% (active)
3,CC(C)(C)c1ccc(/C=C/C(=O)NC2CCS(=O)(=O)C2)cc1 (configuration not stated),-0.861%
4,CCc1ccc(NC(=O)CN(C)S(=O)(=O)c2cc(Br)cnc2N)cc1,-0.325%
5,COc1ccc(-c2cc(C(F)(F)F)nc(SCC(=O)N3CCCCCC3)n2)cc1OC,-1.22%
6,OCCN1N=C2c3ccccc3CCC2C1c1ccccc1Cl (configuration not stated),0.231%
7,N#CCNC(=O)CN1C(=O)c2ccccc2C1=O,0.74%
8,Cc1nc2ccccn2c1-c1ccnc(SCC(=O)c2ccc(Cl)cc2)n1,2.75%
9,CC(=C\c1ccccc1)/C(C)=N/O,0.142%
10,COc1ccc(S(=O)(=O)Nc2ccc3c(c2)C(=O)N([C@H](C)CO)C[C@H](C)[C@H](CN(C)S(=O)(=O)c2ccc(Cl)cc2)O3)cc1,0.103%
11,CCCCn1c2ccccc2c2nc3ccccc3nc21,-1.06%
12,CCOC(=O)c1cc(-c2ccnn2S(=O)(=O)c2ccc(C)cc2)on1,-0.165%
13,C=CCn1cc(C=C2C(=O)N(C)C(=S)N(C)C2=O)c2ccccc21,1.19%
14,C[C@H]1CN([C@@H](C)CO)C(=O)c2cc(NC(=O)Nc3ccccc3)ccc2O[C@H]1CN(C)C(=O)Nc1ccc(F)cc1,0.365%
15,CC(=O)Nc1ccc(S(=O)(=O)CCO)cc1,2.64%
16,FC(F)(F)c1ccnc(Oc2ccc(C3=NCCS3)cc2)c1,-5.95%
17,Fc1cc(F)cc(NC(=S)NCCN(C2CCCCC2)C2CCCC2)c1,-0.0874%
18,C[C@H](CO)N1C[C@H](C)[C@H](CN(C)S(=O)(=O)c2cccs2)Oc2ccc(NS(=O)(=O)c3ccccc3)cc2C1=O,-0.0772%
19,Cc1ccccc1-n1c(-c2ccc(Br)cc2)n[nH]c1=S,-0.035%
20,O=C(NCc1ccccc1Cl)C1=CSCCO1,-0.087%
21,Cc1noc(C)c1NC(=O)N(C)C[C@@H]1Oc2ccc(NS(C)(=O)=O)cc2C(=O)N([C@H](C)CO)C[C@@H]1C,-0.083%
22,CC1CCC(C(C)C)C(=O)/C1=C\c1ccc(NC(=O)CCC(=O)O)cc1 (configuration not stated),-1.52%
23,CC[C@H]1CN2CCc3cc(OC)c(OC)cc3[C@@H]2C[C@@H]1C[C@H]1NCCc2cc(OC)c(OC)cc21,18.2% (active)
